This is a sample that favours compounds with a hit; in the whole collection about 19% have one here.
DT40 TDP1 no CPT = qHTS for Inhibitors of human tyrosyl-DNA phosphodiesterase 1 (TDP1): qHTS in cells in absence of CPT; hit rate 15% among 420,000; DT40 Tdp1-/- hTDP1 cells, no CPT, ATP luminescence, 48 h; Potency, µM (doses to about 46.2 µM), most hits filed as inhibitors; note: nearly all actives have a fitted effect of over 55% in size
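Chicken DT40 Tdp1-/- cells stably complemented with human TDP1 were seeded at 400 cells/well with DMSO in place of 20 nM camptothecin. After compound pinning, cells grew at least 48 hr at 37 °C; viability read by CellTiter-Glo luminescence.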
uPA surface inh = inhibitors of cell surface uPA generation. cell surface uPA generation assay, qHTS. Potency, µM (highest dose often 38.3 µM), hits mostly inhibitors. hit rate 0.31% among 330,000; active = well fitted inhibition curve with a large enough effect; inconclusive = small, poorly fitted or top-dose-only effect; inactive = no such curve, though single readings can be large or run the other way; tested in mouse RAW 264.7 cells; note: nearly all actives have a fitted effect of over 55% in size
IL-1B inflam inh = blocks inflammasome-driven IL-1 beta release; THP-1 LPS/ATP IL-1B secretion, AlphaLISA, 16 h; hits give low values; activity change, % at 57.5 µM; hit rate 4.7% among 360,000; in the data active = activity change below about -50%; inconclusive = mostly about -30% to -49%
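THP-1 cells pretreated 1 hr with compounds (up to 57.5 uM final), then stimulated with LPS (250 ng/mL final) plus ATP (1.25 mM final); secreted IL-1B measured by AlphaLISA after 16 hr, decreased signal indicating inhibition.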
DT40 TDP1 CPT = DT40-hTDP1 cell growth loss with CPT | chicken DT40 Tdp1-/-;hTDP1 cells + 20 nM CPT, ATP luminescence, 48 h | Potency, µM (doses to about 46.2 µM), actives largely listed as inhibitors | hit rate 12% among 420,000; note: nearly all actives have a fitted effect of over 55% in size
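Chicken DT40 Tdp1-/- cells stably complemented with human TDP1 were seeded at 400 cells/well in medium containing 20 nM camptothecin, exposed to pin-transferred compounds, and grown at 37 °C for at least 48 hr. Viability was read as ATP luminescence.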
HT1080 IDH1KD tx = kills HT-1080 cells with IDH1 knockdown | hit rate 2% among 360,000 | Potency, µM (doses to about 46.1 µM), usual class: cytotoxic | HT-1080 IDH1 knockdown viability, ATP luminescence, 48 h | AID 686971
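Cytotoxicity counter-line: IDH1KD HT-1080, 48 h, CellTiter-Glo. Curves classed by r2, magnitude and activity.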
HT1080-NT tox = kills 2HG-producing HT-1080-NT fibrosarcoma cells; Potency, µM (titrated, usually from 46.1 µM), hits mostly cytotoxic; hit rate 1.6% among 360,000; HT-1080-NT fibrosarcoma viability, CellTiter-Glo ATP luminescence, 48 h; AID 686970;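 note: NT is the 2HG producing partner of a matched IDH1 knockdown line; nearly all actives have a fitted effect of over 55% in size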
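Viability of the 2HG-overproducing fibrosarcoma line after 48 hours of compound exposure at 37 degrees C was determined by luminescence with CellTiter-Glo, and concentration-effect curves were then fitted and categorized.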
A number is an active result; [ ] = dose if it differs, or a comment. Unless noted, calls come from the whole dose curve; as a rule, active = well fitted curve in the direction sought with a large enough effect; inconclusive = small, poorly fitted or top-dose-only effect, or another doubt; inactive = no such curve, though single readings can be large; an effect the other way counts as inactive or inconclusive.

For O=c1c2sc3ccccc3c2n(Cc2ccccc2Cl)c(=O)n1Cc1ccccc1 the results were DT40 TDP1 no CPT inactive and DT40 TDP1 CPT inactive.
Screening Cc1noc(C)c1C(=O)Nc1nccs1 returned DT40 TDP1 no CPT inactive, uPA surface inh inactive, IL-1B inflam inh inactive, DT40 TDP1 CPT inactive, HT1080 IDH1KD tx inactive and HT1080-NT tox inactive.
CC(C)(C)OC(=O)NC(CNCc1ccccc1)Cc1ccccc1 (centres undefined) was read as DT40 TDP1 no CPT inconclusive, uPA surface inh inactive, IL-1B inflam inh inactive, DT40 TDP1 CPT 13µM, HT1080 IDH1KD tx inactive and HT1080-NT tox inactive.
For COc1cc(-c2cc3nc(NCCc4ccncc4)ccn3n2)cc(OC)c1OC the results were DT40 TDP1 no CPT 18µM, IL-1B inflam inh -58, DT40 TDP1 CPT 18µM, HT1080 IDH1KD tx inactive and HT1080-NT tox inactive.
For COC(=O)c1c(C(=O)OC)c(-c2ccc(Cl)c(Cl)c2)n2c1CCC2 the results were DT40 TDP1 no CPT inconclusive, uPA surface inh inactive, IL-1B inflam inh inactive, DT40 TDP1 CPT 21µM, HT1080 IDH1KD tx inactive and HT1080-NT tox inactive.
Screening CCOC(=O)C1Nc2ccc(C(F)(F)F)cc2C2c3ccccc3CC12 (centres undefined) returned DT40 TDP1 no CPT 16.4µM, uPA surface inh inconclusive, IL-1B inflam inh -99.3, DT40 TDP1 CPT 18.4µM, HT1080 IDH1KD tx inconclusive and HT1080-NT tox inconclusive.
`CCOc1ccccc1CNS(=O)(=O)c1ccc(-c2coc(C)n2)cc1` gave DT40 TDP1 no CPT 16µM and DT40 TDP1 CPT 16µM.
`CNc1ccc2ncc(-c3ccccc3C(C)=O)n2n1` gave DT40 TDP1 no CPT inconclusive, IL-1B inflam inh inactive, DT40 TDP1 CPT inactive, HT1080 IDH1KD tx inactive and HT1080-NT tox inactive.
O=C(c1ccc(Cl)c([N+](=O)[O-])c1)N(c1ccccn1)c1ccccn1 was read as DT40 TDP1 no CPT inconclusive, uPA surface inh inactive, IL-1B inflam inh inactive, DT40 TDP1 CPT inactive, HT1080 IDH1KD tx inactive and HT1080-NT tox inactive.
Cc1ccc(-c2cn3c(n2)sc2cc(C(=O)NC4CCCCCC4)ccc23)c(C)c1 was read as DT40 TDP1 no CPT inactive and DT40 TDP1 CPT inconclusive.
For CCOc1ccccc1/C=N/Nc1ccccc1[N+](=O)[O-] the results were DT40 TDP1 no CPT inactive, uPA surface inh inactive, IL-1B inflam inh inactive, DT40 TDP1 CPT inactive, HT1080 IDH1KD tx inactive and HT1080-NT tox inactive.
For Cc1cc2c(cc1NC(=O)c1ccccc1C)n(C)c(=O)c(=O)n2C the results were DT40 TDP1 no CPT inactive and DT40 TDP1 CPT inactive.
For Cc1ccc(NC(=O)N2CCc3c([nH]c4ccccc34)C2c2ccccc2F)c(Cl)c1 (centres undefined) the results were DT40 TDP1 no CPT 23µM and DT40 TDP1 CPT inconclusive.
Screening c1ccc(-c2nc3ccccc3o2)nc1 returned DT40 TDP1 no CPT inactive, uPA surface inh inactive, IL-1B inflam inh inactive, DT40 TDP1 CPT inactive, HT1080 IDH1KD tx inactive and HT1080-NT tox inactive.
CCOC(=O)C(=Cc1ccc(-n2cncn2)cc1)C(=O)OCC was read as DT40 TDP1 no CPT 13µM, uPA surface inh inactive, IL-1B inflam inh -99, DT40 TDP1 CPT 12µM, HT1080 IDH1KD tx 5.2µM and HT1080-NT tox 16µM.
For COc1ccc(CNC(=O)c2csc(Cc3ccc(Cl)cc3)n2)cc1 the results were DT40 TDP1 no CPT inactive, uPA surface inh inactive, IL-1B inflam inh -55, DT40 TDP1 CPT inactive, HT1080 IDH1KD tx inactive and HT1080-NT tox inactive.
Screening COc1ccc(C(=O)NC[C@H]2O[C@@H](n3cnc4c(N)ncnc43)[C@H](O)[C@@H]2O)cc1OC returned DT40 TDP1 no CPT inactive, IL-1B inflam inh inactive, DT40 TDP1 CPT inactive, HT1080 IDH1KD tx inactive and HT1080-NT tox inactive.
Screening Nc1ccc2nc(-c3cccc(-c4nc5ccc(N)cc5[nH]4)c3)[nH]c2c1 returned DT40 TDP1 no CPT inconclusive, uPA surface inh inactive, IL-1B inflam inh inactive, DT40 TDP1 CPT inactive, HT1080 IDH1KD tx inactive and HT1080-NT tox inactive.
For CC(OCC(O)CN1CCN(S(=O)(=O)c2ccc(Cl)cc2)CC1)c1ccc(Cl)cc1 (centres undefined) the results were DT40 TDP1 no CPT 10µM, IL-1B inflam inh inactive, DT40 TDP1 CPT 12µM, HT1080 IDH1KD tx inactive and HT1080-NT tox inactive.
COc1cccc(CN2CCNC(=O)C2CC(=O)N(C)CCC2CCOCC2)c1OC (centres undefined) was read as DT40 TDP1 no CPT inconclusive, uPA surface inh inactive, IL-1B inflam inh inactive, DT40 TDP1 CPT inactive, HT1080 IDH1KD tx inactive and HT1080-NT tox inactive.
For O=C(Nc1ccc(Cl)cc1)N1CCC(c2nc(-c3ccccc3Cl)no2)CC1 the results were DT40 TDP1 no CPT 18µM, uPA surface inh inactive, IL-1B inflam inh inactive, DT40 TDP1 CPT 23µM, HT1080 IDH1KD tx inconclusive and HT1080-NT tox inconclusive.
`CCOC(=O)[C@]12CCC=C1N(Cc1cccc3ccccc13)C(=O)[C@H](CC(=O)N1CCN(C(=O)C3CC3)CC1)C2` gave DT40 TDP1 no CPT inconclusive, IL-1B inflam inh inactive, DT40 TDP1 CPT inconclusive, HT1080 IDH1KD tx inactive and HT1080-NT tox inactive.
`Cn1cc(C(=O)NCc2ccc(Cl)cc2)c(=O)c2cc(S(=O)(=O)N3CCCCCC3)ccc21` gave DT40 TDP1 no CPT 16.4µM and DT40 TDP1 CPT inconclusive.
COc1ccccc1S(=O)(=O)N[C@@H]1CC[C@@H](CCn2cc(C3CC3)nn2)O[C@@H]1CO was read as DT40 TDP1 no CPT inactive, IL-1B inflam inh inactive, DT40 TDP1 CPT inactive, HT1080 IDH1KD tx inactive and HT1080-NT tox inactive.
`OC(c1ccc(Cl)cc1)c1ncc(-c2ccccc2F)[nH]1` (centres undefined) gave DT40 TDP1 no CPT inconclusive, IL-1B inflam inh inactive, DT40 TDP1 CPT inactive, HT1080 IDH1KD tx inactive and HT1080-NT tox inactive.
Screening O=C(CSc1nc(-c2ccccc2)c(-c2ccccc2)[nH]1)Nc1ccc2c(c1)OCO2 returned DT40 TDP1 no CPT 13µM, uPA surface inh inactive, IL-1B inflam inh inactive, DT40 TDP1 CPT inconclusive, HT1080 IDH1KD tx inconclusive and HT1080-NT tox inconclusive.
O=c1c(O)c(-c2ccccc2)oc2ccccc12 was read as DT40 TDP1 no CPT 9.2µM, uPA surface inh inconclusive, IL-1B inflam inh inactive, DT40 TDP1 CPT inconclusive, HT1080 IDH1KD tx inactive and HT1080-NT tox inactive.
COc1ccc2c(c1)CC=C1C2CCC2(C)C(=O)C(=NO)CC12 (centres undefined) was read as DT40 TDP1 no CPT inconclusive, uPA surface inh inactive, IL-1B inflam inh -88, DT40 TDP1 CPT inconclusive, HT1080 IDH1KD tx inactive and HT1080-NT tox inactive.
CN(C)S(=O)(=O)c1ccc(NC(=O)Cn2nc(-c3ccc4c(c3)OCCO4)ccc2=O)cc1 was read as DT40 TDP1 no CPT 20.6µM, uPA surface inh inactive, IL-1B inflam inh inactive, DT40 TDP1 CPT inconclusive, HT1080 IDH1KD tx inactive and HT1080-NT tox inactive.
CCCCCCN1C=CC=C/C1=C\C=C(C#N)C#N was read as DT40 TDP1 no CPT inactive, uPA surface inh inactive, DT40 TDP1 CPT inactive, HT1080 IDH1KD tx inactive and HT1080-NT tox inactive.
